This is a sample that favours compounds with a hit; in the whole collection about 3.1% have one here.
ATG4B inh – ATG4B protease inhibitors, primary screen, biochemical, fluorescence, uHTS. 340,000 compounds, 0.51% hits. inhibition, % at 8.33 µM. ATG4B cleavage of LC3-PLA2, NBD-HPC fluorescence, 1 h; in the data active = inhibition above about 40%
MEKK3 PB1 HTS – modulators of MEKK3-MEK5 PB1 binding, primary screen, biochemical, wildtype MEKK3, multiplex bead flow cytometry, Alexa488-MEK5; Mitogen-activated protein kinase kinase kinase 3 (Homo sapiens), Q99759; bead-based flow cytometry, Alexa488-MEK5 binding to MEKK3; actives lie on both sides; 0 = blocked by unlabeled MEK5, 100 = vehicle; binding response (% of control), % at 10 µM; 290,000 compounds, 1.4% hits; AID 1529, 2009;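 active = binding response more than 3 SD above or below the average of its plate-row segment, actives on both sides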;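 also: Alexa488 bead fluorescence after subtracting the streptavidin-only scavenger bead signal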
UBC13 polyUb – UBC13 polyubiquitin chain formation inhibitors, primary screen, biochemical, TR-FRET, uHTS; Ubiquitin-conjugating enzyme E2 N (Homo sapiens), P61088; inhibition, % at 20 µM; 330,000 compounds, 0.47% hits; AID 485273, 2010; in the data active = inhibition above about 45%, passing the limit was not always enough
MEKK2 WT-MEK5 – modulators of MEK5 binding to wildtype MEKK2, primary screen, biochemical, multiplex bead flow cytometry, Alexa488-MEK5; Mitogen-activated protein kinase kinase kinase 2 (Homo sapiens), Q9Y2U5; binding response (% of control), % at 10 µM; Alexa488-MEK5 binding to MEKK2 WT; actives lie on both sides; 290,000 compounds, 1.1% hits; in the data active = binding response below about 67% or above about 130%
MEKK2mut PB1 HTS – MEK5 binding signal on mutant MEKK2 PB1, primary screen, biochemical, multiplex bead flow cytometry, Alexa488-MEK5. percent response, % at 10 µM. Alexa488-MEK5 binding to MEKK2 mutant. AID 1530, 2009. 290,000 compounds, 0.35% hits; in the data active = percent response above about 24%, passing the limit was not always enough
PREPL inh – PREPL enzyme inhibitors, primary screen, biochemical, fluorescence polarization; Prolyl endopeptidase-like (Homo sapiens), Q4J6C6; recombinant PREPL, fluorescence polarization activity-based probe; inhibition, % at 5.96 µM; 320,000 compounds, 0.68% hits; AID 2751, 2010; in the data active = inhibition above about 43%;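 also: 0% = enzyme with DMSO and 100% = wells lacking enzyme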
Target sequence (Q4J6C6 whole entry, looked up): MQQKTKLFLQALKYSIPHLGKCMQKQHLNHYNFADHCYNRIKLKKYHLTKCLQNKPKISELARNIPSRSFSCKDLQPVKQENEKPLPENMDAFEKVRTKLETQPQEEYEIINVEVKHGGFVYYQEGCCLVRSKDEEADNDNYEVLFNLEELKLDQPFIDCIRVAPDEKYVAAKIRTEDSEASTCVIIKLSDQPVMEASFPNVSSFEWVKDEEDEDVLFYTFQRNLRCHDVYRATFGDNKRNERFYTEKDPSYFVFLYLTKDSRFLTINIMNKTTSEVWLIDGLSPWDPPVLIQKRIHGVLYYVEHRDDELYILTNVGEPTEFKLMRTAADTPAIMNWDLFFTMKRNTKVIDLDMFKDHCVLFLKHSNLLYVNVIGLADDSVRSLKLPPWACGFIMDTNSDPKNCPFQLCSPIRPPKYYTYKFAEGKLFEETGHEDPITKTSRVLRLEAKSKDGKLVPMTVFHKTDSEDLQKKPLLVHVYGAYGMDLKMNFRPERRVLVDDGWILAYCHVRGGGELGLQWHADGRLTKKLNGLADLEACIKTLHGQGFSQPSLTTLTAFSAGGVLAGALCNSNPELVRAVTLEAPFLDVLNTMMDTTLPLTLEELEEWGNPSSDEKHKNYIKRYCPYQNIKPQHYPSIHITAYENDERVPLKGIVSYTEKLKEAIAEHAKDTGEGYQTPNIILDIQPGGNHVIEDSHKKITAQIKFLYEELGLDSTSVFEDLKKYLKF
MEKK2wt confirm – modulators of MEK5 binding to wildtype MEKK2, confirmation, biochemical, single concentration, multiplex bead flow cytometry. shares compounds with MEKK3 PB1 HTS. Alexa488-MEK5 binding to MEKK2 WT; actives lie on both sides. binding response (% of control), % at 10 µM. 5,900 compounds, 2.4% hits. AID 1892, 2009; in the data active = binding response below about 16% or above about 210%; inactive = in between
MEKK2mut-MEK5 – mutant MEKK2 PB1-MEK5 binding signal retest – biochemical, single concentration, multiplex bead flow cytometry, confirmation. percent response, % at 10 µM. shares compounds with MEKK3 PB1 HTS. 5,900 compounds, 2% hits. Alexa488-MEK5 binding to MEKK2 mutant; in the data active = percent response mostly above about 71%, no sharp cut-off; inactive = mostly below about 38%;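 also: higher means compound restores mutant binding toward wildtype level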
MEKK3-MEK5 inh – MEKK3 wild-type PB1 binding to MEK5, inhibitors, confirmation, biochemical, bead multiplex flow cytometry, single concentration, wildtype. shares compounds with MEKK3 PB1 HTS. Alexa488-MEK5 binding to MEKK3; stronger effect = lower value. binding response (% of control), % at 10 µM. 5,900 compounds, 1.8% hits;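 active = binding response below 72% of control, or above a set upper limit, though filed actives all read lower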;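 also: 100% = DMSO only wells and 0% = binding blocked by excess unlabeled MEK5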
The depositor's hits bear a star; nt = no result given; [ ] = remark or other dose.

SMILES | ATG4B inh | MEKK3 PB1 HTS | UBC13 polyUb | MEKK2 WT-MEK5 | MEKK2mut PB1 HTS | PREPL inh | MEKK2wt confirm | MEKK2mut-MEK5 | MEKK3-MEK5 inh
O=C(Cn1c2c(c(=O)n3ncnc13)CCC2)N/N=C/c1ccc(Cl)cc1 | -8 | 48*[inhibitor] | -2 | 54 | -19 | 15 | 97 | -2 | 97
COc1ccc(C(C)=O)cc1COC(=O)c1ccc2ccccc2n1 | -8 | 129* | 8 | 107 | -1 | -6 | 102 | 3 | 102
NS(=O)(=O)c1ccc(CNC(=O)c2ccc3c(c2)OCO3)cc1 | 0 | nt | 4 | nt | nt | 16 | nt | nt | nt
CN(C)CCCn1c(=O)n(CCc2ccccc2)c(=O)c2c3c(sc21)CCCCC3 | 5 | 103 | 39 | 130 | 1 | 21 | nt | nt | nt
Cc1ccccc1CN(C)CC(=O)Nc1c(C)cccc1C(C)C | 5 | 72*[inhibitor] | 2 | 71 | -24 | 22 | 107 | 4 | 104
CCCCCC(=O)N=Nc1c(O)[nH]c2ccc([N+](=O)[O-])cc12 | -1 | 95 | -6 | 100 | -2 | 16 | nt | nt | nt
COC(=O)C(C)n1cnc2c(nnn2-c2cccc(OC)c2)c1=O (stereo unspecified) | 2 | 96 | 3 | 103 | 1 | -16 | nt | nt | nt
CCOC(=O)c1ccc(NC(=O)C(=O)NCc2ccncc2)cc1 | 13 | 19*[inhibitor] | 3 | 24*[inhibitor] | -15 | 18 | 111 | 12 | 104
O=C(O)CSc1nnc(-c2ccccc2)o1 | -6 | 98 | 3 | 98 | 6 | 2 | nt | nt | nt
Cn1c(=O)c2c(ncn2CC(N)=O)n(C)c1=O | 3 | 110 | 6 | 115 | 14 | 1 | nt | nt | nt
CC(/C=N/n1c(-c2ccco2)n[nH]c1=S)=C\c1ccccc1 | 14 | 134* | -7 | 104 | 0 | 15 | 98 | -2 | 102
CCOC(=O)CC(=O)CSc1nccc(-c2cccnc2)n1 | -2 | 43*[inhibitor] | 0 | 54 | -23 | 0 | 95 | -8 | 97
Cc1ccccc1S(=O)(=O)Cc1ccc(C(=O)O)o1 | -2 | 80*[inhibitor] | 7 | 82 | -13 | -4 | 107 | 14 | 108
CN1CCN(CCCNC(=O)c2ccc(/C=C3\Sc4ccccc4N(Cc4ccc(F)cc4)C3=O)cc2)CC1 | 6 | 105 | nt | 163* | 41 | nt | 203 | 66 | 105
COC(=O)[C@@]12CCCCN1[C@H](c1ccc(-c3cc(C(C)=O)cs3)cc1)[C@H]1C(=O)N(C)C(=O)[C@H]12 | -4 | nt | 11 | nt | nt | 6 | nt | nt | nt
CCN(CC)S(=O)(=O)c1ccc(N(C)C)c(NC(=O)CSCc2c(C)noc2C)c1 | 3 | 106 | -10 | 107 | 4 | 13 | nt | nt | nt
COc1ccc(C2=C/C(=C\c3ccc(OC(C)=O)cc3)C(=O)O2)cc1 | -3 | 102 | -17 | 104 | 1 | 23 | nt | nt | nt
O=C(NCc1csc(-c2cccs2)n1)C1CCCCC1 | 7 | 102 | 2 | 110 | 2 | -1 | nt | nt | nt
COc1ccc(CC(=O)NNc2ncnc3c2cnn3-c2ccccc2)cc1 | -3 | 136* | 5 | 103 | 0 | -3 | 89 | -2 | 97
COc1cc(CCCN2C(=S)NC[C@@H]2Cc2ccccc2)cc(OC)c1OC | -9 | 1.0*[inhibitor] | 9 | 0.0*[inhibitor] | 2 | -25 | 102 | 0 | 104
Clc1ccc(OCCCN2CCc3ccccc3C2)c(Br)c1 | 5 | 105 | 9 | 134* | 20 | 19 | 102 | -1 | 101
Cc1ccc(C)c(NC(=O)c2cc(-c3ccccc3)nn2-c2ccccc2)c1 | 17 | 60*[inhibitor] | 15 | 96 | -1 | 5 | 110 | 6 | 103
CN(C)C1=NC[C@H](Cc2ccccc2)N1CC1CCCCCC1 | -5 | nt | 3 | nt | nt | 15 | nt | nt | nt
COc1cc(C(=O)NCCc2ccc(S(N)(=O)=O)cc2)ccc1OCc1c(C)noc1C | -11 | nt | 0 | nt | nt | 8 | nt | nt | nt
CCN(CC)C(=O)CC(c1cc(OC)c(OC)c(OC)c1)c1c(O)cc(OC)cc1OC (stereo unspecified) | -15 | 101 | -1 | 102 | 1 | -3 | nt | nt | nt
O=C(NCC(=O)N1CCN(c2ncccn2)CC1)c1ccccc1OC(F)F | 8 | nt | 6 | nt | nt | 2 | nt | nt | nt
Cc1cc(N2CCOCC2)nc2ccc(NC(=O)CCC(=O)N3CCN(c4ccccc4)CC3)cc12 | -7 | 106 | -6 | 108 | 5 | 19 | nt | nt | nt

Source: PubChem BioAssay
